# Many of the other results were omitted from the sample, so the strongest signals are more common in it than they were.
# B1: Mindin (Homo sapiens), Q9BUD6 (protein)
# chain: MENPSPAAALGKALCALLLATLGAAGQPLGGESICSARALAKYSITFTGKWSQTAFPKQYPLFRPPAQWSSLLGAAHSSDYSMWRKNQYVSNGLRDFAERGEAWALMKEIEAAGEALQSVHEVFSAPAVPSGTGQTSAELEVQRRHSLVSFVVRIVPSPDWFVGVDSLDLCDGDRWREQAALDLYPYDAGTDSGFTFSSPNFATIPQDTVTEITSSSPSHPANSFYYPRLKALPPIARVTLVRLRQSPRAFIPPAPVLPSRDNEIVDSASVPETPLDCEVSLWSSWGLCGGHCGRLGTKSRTRYVRVQPANNGSPCPELEEEAECVPDNCV
# What was measured:
# Test in all cases: glycan array binding signal (z-score within array); higher = stronger binding
# Conditions in all cases: glycan notation: IUPAC condensed, linker removed
# Fuc(a1-2)Gal = target: Fuc(a1-2)Gal
# In short: (§1)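 Columns mapping to the same glycan were averaged after glycan names were converted to IUPAC-condensed notation. The data come from 3228 arrays in the Consortium for Functional Glycomics database, limited to those with an available protein sequence. Binding is reported as a within-array Z-score averaged across arrays of one protein sequence and across linkers.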
# [1] = target: Fuc(a1-2)Gal(b1-4)GlcNAc(b1-3)Gal(b1-4)GlcNAc
# In short: as §1
# [2] = target: Fuc(a1-2)Gal(b1-4)[Fuc(a1-3)]GlcNAc
# In short: as §1
# [3] = target: Fuc(a1-2)Gal(b1-4)[Fuc(a1-3)]GlcNAc(b1-3)Gal(b1-4)[Fuc(a1-3)]GlcNAc
# In short: as §1
# [4] = target: Fuc(a1-2)[Gal(a1-3)]Gal(b1-4)[Fuc(a1-3)]GlcNAc
# In short: as §1
# [5] = target: Fuc(a1-2)[GalNAc(a1-4)]Gal(b1-4)GlcNAc
# In short: as §1
# [6] = target: Fuc(a1-3)[Gal(b1-4)]GlcNAc(b1-4)Gal(b1-4)[Fuc(a1-3)]GlcNAc
# In short: as §1
# Gal(a1-3)Gal = target: Gal(a1-3)Gal
# In short: as §1
# [7] = target: Gal(a1-3)Gal(b1-4)[Fuc(a1-3)]GlcNAc
# In short: as §1
# Gal(a1-4)Gal(b1-4)GlcNAc = target: Gal(a1-4)Gal(b1-4)GlcNAc
# In short: as §1
# [8] = target: Gal(b1-3)GlcNAc(b1-3)Gal(b1-3)GlcNAc
# In short: as §1
# [9] = target: Gal(b1-3)GlcNAc(b1-3)Gal(b1-4)GlcNAc
# In short: as §1
# [10] = target: Gal(b1-3)[Fuc(a1-4)]GlcNAc(b1-3)Gal(b1-4)GlcNAc
# In short: as §1
# [11] = target: Gal(b1-4)GlcNAc(b1-3)[Gal(b1-4)GlcNAc(b1-6)]GalNAc
# In short: as §1
# [12] = target: Gal(b1-4)GlcNAc(b1-6)Gal(b1-4)GlcNAc(b1-6)GalNAc
# In short: as §1
# [13] = target: Gal(b1-4)GlcNAc(b1-6)GalNAc
# In short: as §1
# GalNAc(b1-3)GalNAc = target: GalNAc(b1-3)GalNAc
# In short: as §1
# [14] = target: GlcNAc(b1-3)[GlcNAc(b1-6)]Gal(b1-4)GlcNAc
# In short: as §1
# [15] = target: Man(a1-2)Man(a1-2)Man(a1-3)Man
# In short: as §1
# Neu5Ac(a2-3)Gal = target: Neu5Ac(a2-3)Gal
# In short: as §1
# [16] = target: Neu5Ac(a2-3)Gal(b1-3)[Fuc(a1-4)]GlcNAc(b1-3)Gal(b1-4)[Fuc(a1-3)]GlcNAc
# In short: as §1
# [17] = target: Neu5Ac(a2-3)Gal(b1-4)GlcNAc(b1-6)[Gal(b1-3)]GalNAc
# In short: as §1
# [18] = target: Neu5Ac(a2-3)Gal(b1-4)[Fuc(a1-3)]GlcNAc
# In short: as §1
# [19] = target: Neu5Ac(a2-8)Neu5Ac(a2-8)Neu5Ac(a2-3)Gal(b1-4)Glc
# In short: as §1
# [20] = target: Neu5Gc(a2-6)Gal(b1-4)GlcNAc
# In short: as §1
binder,measurement,setting,value
B1,glycan array binding signal (z-score),Fuc(a1-2)Gal,-0.273
same,glycan array binding signal (z-score),[1],-0.186
same,glycan array binding signal (z-score),[2],-0.185
same,glycan array binding signal (z-score),[3],0.005
same,glycan array binding signal (z-score),[4],-0.133
same,glycan array binding signal (z-score),[5],2.81
same,glycan array binding signal (z-score),[6],-0.142
same,glycan array binding signal (z-score),Gal(a1-3)Gal,-0.238
same,glycan array binding signal (z-score),[7],0.093
same,glycan array binding signal (z-score),Gal(a1-4)Gal(b1-4)GlcNAc,-0.141
same,glycan array binding signal (z-score),[8],-0.279
same,glycan array binding signal (z-score),[9],2.01
same,glycan array binding signal (z-score),[10],1.28
same,glycan array binding signal (z-score),[11],2.02
same,glycan array binding signal (z-score),[12],-0.238
same,glycan array binding signal (z-score),[13],1.34
same,glycan array binding signal (z-score),GalNAc(b1-3)GalNAc,-0.245
same,glycan array binding signal (z-score),[14],-0.324
same,glycan array binding signal (z-score),[15],-0.085
same,glycan array binding signal (z-score),Neu5Ac(a2-3)Gal,-0.347
same,glycan array binding signal (z-score),[16],0.188
same,glycan array binding signal (z-score),[17],-0.36
same,glycan array binding signal (z-score),[18],-0.257
same,glycan array binding signal (z-score),[19],-0.295
same,glycan array binding signal (z-score),[20],-0.363
